The full data set covers some 8,800 targets. This sample favours those with a hit. About 0.5% of all pairs of compound and target were hits.
How the values were obtained:
Experiment in all cases: log2 fold change, soluble protein after heating vs DMSO (PISA); higher = thermal stabilisation; K562 lysate, 10 uM; active = over 0.2 and 3.5 SD of the protein, either way, in both replicates (recomputed)
[1] = compound: NCC(=O)Nc1ccc(-n2nc(C(F)(F)F)cc2-c2ccc3c(ccc4ccccc43)c2)cc1
Method in brief: (§1)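 Dounce homogenisation of K562 pellets in PBS pH 7.4 with 1 mM MgCl2 produced a crude extract, used at 1 mg/mL protein. Exposure to 10 μM compound lasted 30 min, and aliquots were then heated for 3 min across 48°C-58°C, pooled and brought to 0.5% NP-40 at 4°C. The supernatant after 21,000xg for 90 min was quantified by TMTpro 16plex LC-MS/MS with channel sums equalised. Duplicate values are given as log-two fold change in thermal stability relative to solvent controls.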

vorinostat = compound: O=C(CCCCCCC(=O)Nc1ccccc1)NO [vorinostat]
Method in brief: as §1

silmitasertib = compound: O=C(O)c1ccc2c(c1)nc(Nc1cccc(Cl)c1)c1ccncc12 [silmitasertib]
Method in brief: as §1

[2] = compound: O=C1NC(=O)C(c2cnc3ccccn23)=C1c1cn2c3c(cc(F)cc13)CN(C(=O)N1CCCCC1)CC2
Method in brief: as §1

entospletinib = compound: c1cn2cc(-c3ccc4cn[nH]c4c3)nc(Nc3ccc(N4CCOCC4)cc3)c2n1 [entospletinib]
Method in brief: as §1

Measured: log2 fold change

SNRPF (UniProt P62306)
UniProt P62306, sequence (P62306 whole entry, looked up): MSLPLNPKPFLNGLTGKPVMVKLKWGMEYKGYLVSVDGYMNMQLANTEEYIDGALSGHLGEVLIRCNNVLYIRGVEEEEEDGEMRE
inactive: [1] -0.019 | vorinostat -0.014 | silmitasertib -0.001 | [2] -0.01 | entospletinib -0.016

SOAT1 (UniProt P35610)
inactive: [1] 0.014 | vorinostat 0.005 | silmitasertib 0 | [2] -0.037 | entospletinib 0.015

SMC3 (UniProt Q9UQE7)
inactive: [1] -0.023 | vorinostat 0.06 | silmitasertib -0.009 | [2] -0.017 | entospletinib 0.012

SMG7 (UniProt Q92540)
inactive: [1] 0.158 | vorinostat -0.053 | silmitasertib 0.027 | [2] -0.035 | entospletinib 0.054

SLC12A6 (UniProt Q9UHW9)
inactive: [1] 0.009 | vorinostat 0.15 | silmitasertib -0.045 | [2] 0.003 | entospletinib 0.013

SH3GL3 isoform 3 (UniProt Q99963)
inactive: [1] 0.108 | vorinostat -0.091 | silmitasertib 0.028 | [2] 0.01 | entospletinib 0.01

STK25 (UniProt O00506)
inactive: [1] -0.024 | vorinostat -0.06 | silmitasertib 0.051 | [2] -0.03 | entospletinib -0.043

SNRPD2 (UniProt K7EJB5)
inactive: [1] 0.119 | silmitasertib 0.056 | [2] -0.1 | entospletinib -0.004
active: vorinostat 0.493

SYK (UniProt P43405)
inactive: [1] 0.135 | vorinostat -0.138 | silmitasertib 0.053 | [2] 0.016 | entospletinib -0.079

SPNS1 (UniProt Q9H2V7)
UniProt Q9H2V7, sequence (Q9H2V7 whole entry, looked up): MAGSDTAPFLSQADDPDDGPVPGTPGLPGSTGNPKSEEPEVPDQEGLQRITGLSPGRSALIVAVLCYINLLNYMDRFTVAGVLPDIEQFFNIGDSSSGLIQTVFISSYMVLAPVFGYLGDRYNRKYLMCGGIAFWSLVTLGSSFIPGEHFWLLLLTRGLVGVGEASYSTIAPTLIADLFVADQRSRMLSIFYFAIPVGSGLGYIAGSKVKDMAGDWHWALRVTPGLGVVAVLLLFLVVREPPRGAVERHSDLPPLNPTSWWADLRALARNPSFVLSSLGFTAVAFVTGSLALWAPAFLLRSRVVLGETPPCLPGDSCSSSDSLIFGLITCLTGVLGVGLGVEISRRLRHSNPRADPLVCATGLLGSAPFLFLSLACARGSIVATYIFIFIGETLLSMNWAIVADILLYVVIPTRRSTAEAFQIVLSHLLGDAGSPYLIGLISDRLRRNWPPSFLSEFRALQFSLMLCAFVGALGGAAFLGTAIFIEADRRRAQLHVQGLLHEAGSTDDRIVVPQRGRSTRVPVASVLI
inactive: [1] 0.086 | vorinostat -0.022 | silmitasertib 0.033 | [2] -0.025 | entospletinib -0.045

SMAP2 (UniProt Q8WU79)
inactive: [1] 0 | vorinostat -0.032 | silmitasertib 0.017 | [2] -0.04 | entospletinib -0.028

SH3BP2 isoform 4 (UniProt P78314)
UniProt P78314, sequence (P78314 whole entry, looked up): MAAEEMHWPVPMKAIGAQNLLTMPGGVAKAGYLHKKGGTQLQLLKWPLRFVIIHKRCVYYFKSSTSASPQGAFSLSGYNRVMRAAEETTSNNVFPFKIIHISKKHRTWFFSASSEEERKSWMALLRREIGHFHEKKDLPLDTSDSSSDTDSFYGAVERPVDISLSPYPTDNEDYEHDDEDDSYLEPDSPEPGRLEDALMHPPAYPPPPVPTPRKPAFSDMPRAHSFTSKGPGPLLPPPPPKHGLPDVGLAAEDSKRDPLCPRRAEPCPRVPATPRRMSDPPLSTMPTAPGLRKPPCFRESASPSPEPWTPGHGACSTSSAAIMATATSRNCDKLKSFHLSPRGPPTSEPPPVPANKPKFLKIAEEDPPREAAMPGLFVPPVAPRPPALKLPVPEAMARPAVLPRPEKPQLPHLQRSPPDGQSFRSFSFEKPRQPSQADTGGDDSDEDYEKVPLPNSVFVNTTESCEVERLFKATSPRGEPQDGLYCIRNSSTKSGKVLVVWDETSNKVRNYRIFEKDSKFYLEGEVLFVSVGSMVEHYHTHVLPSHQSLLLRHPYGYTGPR
inactive: [1] 0.08 | vorinostat -0.27 | silmitasertib 0.092 | [2] -0.017

SSBP3 (UniProt Q9BWW4)
UniProt Q9BWW4, sequence (Q9BWW4 whole entry, looked up): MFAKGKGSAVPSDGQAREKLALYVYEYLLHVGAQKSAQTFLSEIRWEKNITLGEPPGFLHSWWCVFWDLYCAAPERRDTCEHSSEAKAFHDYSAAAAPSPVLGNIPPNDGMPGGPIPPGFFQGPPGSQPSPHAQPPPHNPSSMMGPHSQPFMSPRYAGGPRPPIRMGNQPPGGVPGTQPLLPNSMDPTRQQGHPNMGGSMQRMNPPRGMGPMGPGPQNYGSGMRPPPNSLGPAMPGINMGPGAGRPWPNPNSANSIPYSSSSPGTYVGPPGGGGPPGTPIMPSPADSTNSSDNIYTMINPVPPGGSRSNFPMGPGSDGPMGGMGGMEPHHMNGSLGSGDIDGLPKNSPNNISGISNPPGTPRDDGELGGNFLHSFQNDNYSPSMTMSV
inactive: [1] -0.085 | vorinostat 0.061 | silmitasertib -0.005 | [2] 0.088 | entospletinib 0.009

SKA1 (UniProt Q96BD8)
inactive: [1] 0.057 | silmitasertib -0.036 | [2] -0.07 | entospletinib -0.021
active: vorinostat -0.586

SMAD2 (UniProt Q15796)
active: vorinostat -0.752
inactive: [1] -0.025 | silmitasertib -0.051 | [2] 0.008 | entospletinib -0.049

SLC11A2 isoform 3 (UniProt P49281)
inactive: [1] -0.011 | vorinostat 0 | silmitasertib -0.047 | [2] 0.013 | entospletinib -0.054

STK26 (UniProt Q9P289)
inactive: [1] -0.027 | vorinostat -0.032 | silmitasertib 0.035 | [2] -0.045 | entospletinib -0.026

SVIP (UniProt Q8NHG7)
inactive: [1] 0.023 | vorinostat 0.171 | silmitasertib -0.041 | [2] -0.013 | entospletinib -0.012

SYNE2 isoform 2 (UniProt Q8WXH0)
inactive: [1] 0.071 | vorinostat 0.088 | silmitasertib -0.015 | [2] 0.051 | entospletinib -0.003

SH3BGRL2 (UniProt Q9UJC5)
UniProt Q9UJC5, sequence (Q9UJC5 whole entry, looked up): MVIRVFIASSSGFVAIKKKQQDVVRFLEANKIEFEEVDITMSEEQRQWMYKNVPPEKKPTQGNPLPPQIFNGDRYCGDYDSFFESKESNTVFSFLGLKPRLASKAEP
inactive: [1] -0.003 | vorinostat 0.153 | silmitasertib -0.011 | [2] 0.099 | entospletinib 0.04

SLC38A1 (UniProt Q9H2H9)
UniProt Q9H2H9, sequence (Q9H2H9 whole entry, looked up): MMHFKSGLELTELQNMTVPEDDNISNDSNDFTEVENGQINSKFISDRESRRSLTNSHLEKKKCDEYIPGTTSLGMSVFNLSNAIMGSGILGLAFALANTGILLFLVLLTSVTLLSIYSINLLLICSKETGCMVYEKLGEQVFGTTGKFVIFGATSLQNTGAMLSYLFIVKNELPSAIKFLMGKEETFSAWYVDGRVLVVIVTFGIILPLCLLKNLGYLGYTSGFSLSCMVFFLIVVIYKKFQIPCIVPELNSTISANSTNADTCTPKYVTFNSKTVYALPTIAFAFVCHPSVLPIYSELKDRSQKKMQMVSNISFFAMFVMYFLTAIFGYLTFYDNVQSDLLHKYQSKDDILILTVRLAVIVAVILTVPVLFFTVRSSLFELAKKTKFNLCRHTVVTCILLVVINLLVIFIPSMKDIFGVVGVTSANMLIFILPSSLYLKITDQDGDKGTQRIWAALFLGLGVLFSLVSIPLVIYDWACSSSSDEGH
inactive: [1] -0.015 | vorinostat 0.099 | silmitasertib 0 | [2] 0.008 | entospletinib -0.015

STMN3 (UniProt Q9NZ72)
UniProt Q9NZ72, sequence (Q9NZ72 whole entry, looked up): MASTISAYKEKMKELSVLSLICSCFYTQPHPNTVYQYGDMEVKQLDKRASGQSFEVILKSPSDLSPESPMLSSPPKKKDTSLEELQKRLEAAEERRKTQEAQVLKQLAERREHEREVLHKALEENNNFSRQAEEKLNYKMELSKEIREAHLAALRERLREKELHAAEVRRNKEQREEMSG
inactive: [1] -0.028 | vorinostat 0.065 | silmitasertib -0.033 | [2] -0.004 | entospletinib 0.07

SRM (UniProt P19623)
UniProt P19623, sequence (P19623 whole entry, looked up): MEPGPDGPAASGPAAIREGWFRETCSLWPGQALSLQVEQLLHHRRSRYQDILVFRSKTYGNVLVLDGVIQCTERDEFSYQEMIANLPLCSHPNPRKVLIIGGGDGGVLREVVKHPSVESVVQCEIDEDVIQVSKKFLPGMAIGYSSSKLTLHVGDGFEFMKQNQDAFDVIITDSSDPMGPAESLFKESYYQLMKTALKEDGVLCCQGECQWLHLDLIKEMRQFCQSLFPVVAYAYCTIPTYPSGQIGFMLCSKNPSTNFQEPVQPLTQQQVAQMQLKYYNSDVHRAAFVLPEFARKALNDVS
inactive: [1] 0.009 | vorinostat -0.029 | silmitasertib 0.008 | [2] 0.052 | entospletinib 0.001

SHCBP1 (UniProt Q8NEM2)
inactive: [1] 0.02 | silmitasertib 0.04 | [2] -0.009 | entospletinib -0.013
active: vorinostat -0.37

SNAP23 (UniProt O00161)
inactive: [1] -0.017 | vorinostat 0.052 | silmitasertib -0.067 | [2] -0.016 | entospletinib 0.004

SLU7 (UniProt O95391)
inactive: [1] 0.208 | vorinostat 0.012 | silmitasertib -0.037 | [2] 0.046 | entospletinib -0.024

SPC25 (UniProt Q9HBM1)
inactive: [1] 0.026 | silmitasertib 0 | [2] 0.016 | entospletinib -0.004
active: vorinostat -0.266

SHC1 isoform 6 (UniProt P29353)
inactive: [1] 0.029 | vorinostat 0.025 | silmitasertib -0.017 | [2] -0.055 | entospletinib -0.058

SMG6 (UniProt Q86US8)
inactive: [1] 0.119 | silmitasertib 0.015 | [2] -0.012 | entospletinib 0.024
active: vorinostat -0.3

SKA3 (UniProt Q8IX90)
UniProt Q8IX90, sequence (Q8IX90 whole entry, looked up): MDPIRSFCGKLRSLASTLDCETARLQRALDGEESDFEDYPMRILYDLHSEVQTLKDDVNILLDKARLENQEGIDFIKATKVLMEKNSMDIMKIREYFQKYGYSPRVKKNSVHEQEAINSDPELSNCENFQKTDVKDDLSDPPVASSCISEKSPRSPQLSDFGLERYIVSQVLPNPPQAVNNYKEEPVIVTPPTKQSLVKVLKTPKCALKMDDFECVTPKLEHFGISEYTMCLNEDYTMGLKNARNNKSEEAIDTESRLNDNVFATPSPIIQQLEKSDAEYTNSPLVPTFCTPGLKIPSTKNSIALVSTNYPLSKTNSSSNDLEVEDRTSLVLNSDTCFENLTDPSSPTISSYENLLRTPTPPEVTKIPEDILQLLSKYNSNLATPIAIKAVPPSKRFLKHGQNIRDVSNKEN
inactive: [1] -0.007 | silmitasertib 0 | [2] -0.022 | entospletinib 0.006
active: vorinostat -0.247

SPIRE1 (UniProt Q08AE8)
inactive: [1] 0.092 | vorinostat 0.15 | silmitasertib -0.02 | [2] -0.129 | entospletinib 0.076

SMC4 (UniProt Q9NTJ3)
inactive: [1] 0.013 | silmitasertib 0.011 | [2] -0.015 | entospletinib 0.009
active: vorinostat -0.296

SH3BP5L (UniProt Q7L8J4)
inactive: [1] -0.003 | vorinostat -0.025 | silmitasertib -0.068 | [2] 0.051 | entospletinib 0.009

SH3GL1 (UniProt Q99961)
inactive: [1] -0.012 | silmitasertib 0 | [2] 0.009 | entospletinib -0.004
active: vorinostat -0.245

SLC27A4 (UniProt Q6P1M0)
inactive: [1] -0.127 | silmitasertib 0.016 | [2] -0.002 | entospletinib 0.07
active: vorinostat -0.257

TARBP2 (UniProt Q15633)
inactive: [1] -0.017 | silmitasertib 0.024 | [2] -0.03 | entospletinib -0.002
active: vorinostat -0.519

STAU1 (UniProt O95793)
inactive: [1] 0.045 | vorinostat -0.035 | silmitasertib 0.017 | [2] -0.009 | entospletinib 0.009

TAF9 (UniProt Q16594)
UniProt Q16594, sequence (Q16594 whole entry, looked up): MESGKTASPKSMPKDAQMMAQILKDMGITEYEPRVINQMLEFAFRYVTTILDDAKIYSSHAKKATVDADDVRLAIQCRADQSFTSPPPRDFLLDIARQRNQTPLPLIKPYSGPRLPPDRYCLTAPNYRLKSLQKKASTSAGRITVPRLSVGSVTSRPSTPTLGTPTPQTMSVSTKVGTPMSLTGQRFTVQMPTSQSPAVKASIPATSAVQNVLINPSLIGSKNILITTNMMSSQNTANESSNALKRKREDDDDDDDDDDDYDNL
inactive: [1] 0.002 | vorinostat -0.099 | silmitasertib -0.011 | [2] -0.003 | entospletinib -0.017

SNRPD2 (UniProt P62316)
UniProt P62316, sequence (P62316 whole entry, looked up): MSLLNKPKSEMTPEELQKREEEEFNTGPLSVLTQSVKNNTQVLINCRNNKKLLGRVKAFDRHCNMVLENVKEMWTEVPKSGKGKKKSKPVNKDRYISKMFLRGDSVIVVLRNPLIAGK
inactive: [1] 0 | vorinostat 0.147 | silmitasertib -0.021 | [2] 0.015 | entospletinib 0.001

STAT2 (UniProt P52630)
active: vorinostat -0.254
inactive: [1] -0.018 | silmitasertib 0.063 | [2] -0.017 | entospletinib 0.011

SNRPD3 (UniProt P62318)
UniProt P62318, sequence (P62318 whole entry, looked up): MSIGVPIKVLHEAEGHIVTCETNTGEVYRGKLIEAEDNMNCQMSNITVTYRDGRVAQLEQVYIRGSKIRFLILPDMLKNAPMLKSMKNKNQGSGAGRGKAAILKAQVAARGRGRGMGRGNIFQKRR
inactive: [1] -0.011 | vorinostat 0.12 | silmitasertib -0.023 | [2] 0.008 | entospletinib -0.027

SMYD3 (UniProt Q9H7B4)
inactive: [1] 0.044 | silmitasertib 0.029 | [2] -0.003 | entospletinib -0.008
active: vorinostat -0.202

SMARCAD1 isoform 2 (UniProt Q9H4L7)
inactive: [1] -0.005 | silmitasertib 0.012 | [2] 0.014 | entospletinib 0.013
active: vorinostat -0.27

SLC30A6 isoform 2 (UniProt Q6NXT4)
UniProt Q6NXT4, sequence (Q6NXT4 whole entry, looked up): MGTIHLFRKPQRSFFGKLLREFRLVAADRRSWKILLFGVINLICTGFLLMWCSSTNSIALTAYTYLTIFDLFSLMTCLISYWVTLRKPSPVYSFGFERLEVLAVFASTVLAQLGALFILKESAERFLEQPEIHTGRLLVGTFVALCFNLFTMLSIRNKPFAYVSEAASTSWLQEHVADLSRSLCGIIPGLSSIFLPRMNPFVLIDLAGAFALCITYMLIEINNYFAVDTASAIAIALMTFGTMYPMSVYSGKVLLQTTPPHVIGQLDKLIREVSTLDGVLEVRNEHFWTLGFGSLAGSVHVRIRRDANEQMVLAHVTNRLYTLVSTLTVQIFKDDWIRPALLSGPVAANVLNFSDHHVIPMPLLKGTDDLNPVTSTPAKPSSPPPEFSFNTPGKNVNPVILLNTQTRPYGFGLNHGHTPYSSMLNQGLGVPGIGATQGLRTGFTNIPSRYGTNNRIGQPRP
inactive: [1] 0.014 | vorinostat 0.11 | silmitasertib 0.01 | [2] 0.001 | entospletinib 0.064

TARDBP (UniProt Q13148)
UniProt Q13148, sequence (Q13148 whole entry, looked up): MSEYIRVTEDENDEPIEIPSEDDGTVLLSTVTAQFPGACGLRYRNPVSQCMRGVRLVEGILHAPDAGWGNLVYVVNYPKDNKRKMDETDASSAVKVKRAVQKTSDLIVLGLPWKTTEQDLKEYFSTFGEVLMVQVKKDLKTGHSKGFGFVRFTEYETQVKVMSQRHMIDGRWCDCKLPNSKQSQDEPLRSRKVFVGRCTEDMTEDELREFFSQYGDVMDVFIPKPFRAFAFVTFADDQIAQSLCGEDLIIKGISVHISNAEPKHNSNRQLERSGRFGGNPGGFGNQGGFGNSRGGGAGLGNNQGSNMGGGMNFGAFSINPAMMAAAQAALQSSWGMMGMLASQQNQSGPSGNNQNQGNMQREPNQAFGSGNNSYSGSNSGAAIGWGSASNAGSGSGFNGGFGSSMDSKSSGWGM
active: vorinostat -0.44
inactive: [1] 0.044 | silmitasertib 0.086 | [2] -0.268 | entospletinib -0.027

STK39 (UniProt Q9UEW8)
inactive: [1] -0.01 | silmitasertib 0.028 | [2] -0.006 | entospletinib -0.026
active: vorinostat -0.633

SLC40A1 (UniProt Q9NP59)
inactive: [1] 0.005 | vorinostat 0.046 | silmitasertib 0 | [2] -0.016 | entospletinib 0.022

SLC39A11 (UniProt Q8N1S5)
inactive: [1] -0.076 | vorinostat 0.103 | silmitasertib -0.015 | [2] 0.058 | entospletinib -0.137

SF3B6 (UniProt Q9Y3B4)
UniProt Q9Y3B4, sequence (Q9Y3B4 whole entry, looked up): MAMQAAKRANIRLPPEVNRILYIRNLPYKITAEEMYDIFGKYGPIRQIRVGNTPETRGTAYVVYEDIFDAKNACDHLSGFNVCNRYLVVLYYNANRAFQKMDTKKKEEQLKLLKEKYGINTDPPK
inactive: [1] 0.018 | silmitasertib 0.026 | [2] 0.007 | entospletinib -0.015
active: vorinostat -0.273

SLC20A1 (UniProt Q8WUM9)
inactive: [1] 0 | vorinostat 0.062 | silmitasertib -0.05 | [2] 0.021 | entospletinib 0.064

STK11IP (UniProt Q8N1F8)
inactive: [1] -0.017 | silmitasertib 0.025 | [2] 0.008 | entospletinib 0.024
active: vorinostat -0.254

SMG5 (UniProt Q9UPR3)
inactive: [1] 0.04 | silmitasertib -0.024 | [2] 0.024 | entospletinib -0.023
active: vorinostat -0.381

SFN (UniProt P31947)
UniProt P31947, sequence (P31947 whole entry, looked up): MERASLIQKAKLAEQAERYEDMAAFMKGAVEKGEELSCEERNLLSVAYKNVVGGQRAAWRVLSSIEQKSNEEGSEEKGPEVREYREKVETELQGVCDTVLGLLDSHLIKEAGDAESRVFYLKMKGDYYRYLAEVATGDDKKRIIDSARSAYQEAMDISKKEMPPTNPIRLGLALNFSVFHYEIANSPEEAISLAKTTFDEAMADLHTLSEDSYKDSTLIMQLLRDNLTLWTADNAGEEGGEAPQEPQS
inactive: [1] -0.001 | vorinostat 0.107 | silmitasertib -0.032 | [2] -0.026 | entospletinib 0.045
